Each structure is given as a SMILES string. About 580 (24%) of roughly 2,400 compounds were called active. A selection follows. Unmarked numbers belong to inactive results.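 How the source made its calls: active means activity change at or above the mean plus 3 SD of buffer wells without dofetilide, per plate; inactive means the rest.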

We go through 61 compounds from PubChem BioAssay AID1942 (Johns Hopkins Ion Channel Center, 2009).

For the assay, the target named is Potassium voltage-gated channel subfamily KQT member 2 (Rattus norvegicus) (UniProt O88943). Briefly: KCNQ2 potentiation in CHO cells – cell-based, FluxOR thallium flux, counter-screen for hERG block protector project, confirmation (AID 1942).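 Further: normalized value minus buffer-control mean plus three SD of buffer wells.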 The settings on record: FluxOR thallium flux fluorescence, at 10 µM, hits give high values. On the technique in general: A counterscreen serves to expose hits that act by an unwanted route or on another target.
Chain of Potassium voltage-gated channel subfamily KQT member 2 (Rattus norvegicus) (O88943 whole entry, looked up): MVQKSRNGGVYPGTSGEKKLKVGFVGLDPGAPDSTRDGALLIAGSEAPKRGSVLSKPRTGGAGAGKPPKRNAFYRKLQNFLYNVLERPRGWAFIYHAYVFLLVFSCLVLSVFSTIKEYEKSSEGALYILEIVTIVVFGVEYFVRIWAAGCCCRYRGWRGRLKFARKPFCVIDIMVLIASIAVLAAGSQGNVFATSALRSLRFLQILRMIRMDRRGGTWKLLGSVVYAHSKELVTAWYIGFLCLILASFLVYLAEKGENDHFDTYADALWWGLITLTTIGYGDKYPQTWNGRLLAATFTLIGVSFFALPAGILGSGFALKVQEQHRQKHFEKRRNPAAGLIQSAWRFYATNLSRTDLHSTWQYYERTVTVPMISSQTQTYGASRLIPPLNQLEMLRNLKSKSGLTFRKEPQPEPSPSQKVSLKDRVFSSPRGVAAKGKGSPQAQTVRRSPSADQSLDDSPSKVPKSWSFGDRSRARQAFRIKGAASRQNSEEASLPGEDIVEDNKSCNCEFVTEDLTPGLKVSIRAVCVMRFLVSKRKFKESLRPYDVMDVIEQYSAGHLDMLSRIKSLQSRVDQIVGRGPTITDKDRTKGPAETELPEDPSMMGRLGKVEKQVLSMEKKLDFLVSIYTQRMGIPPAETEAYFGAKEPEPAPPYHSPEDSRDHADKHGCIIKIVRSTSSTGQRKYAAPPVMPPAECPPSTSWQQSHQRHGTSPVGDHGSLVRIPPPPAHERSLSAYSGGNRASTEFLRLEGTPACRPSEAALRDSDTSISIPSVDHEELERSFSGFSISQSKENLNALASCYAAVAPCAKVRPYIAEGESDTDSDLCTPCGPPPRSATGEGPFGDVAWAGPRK
As to `Cc1cc(Cl)c(S(=O)(=O)N2CCSCC2)cc1OCC(=O)NC1CCCCC1`, the activity change, less the hit threshold is 57.4% (active).
With `CCC1(CC)Cc2ccccc2-c2[nH]c(=S)[nH]c(=O)c21`, the activity change, less the hit threshold is -28.1%.
As for `Cc1ccc(/C=C(\NC(=O)c2ccccc2)C(=O)N2CCCCC2)cc1`, the activity change, less the hit threshold was -24.3%.
Under `COCCNC(=O)C1CC(=O)N(c2ccc(OC)cc2)C1c1ccc(OC)cc1` (stereo unspecified) stands -16.8%.
In the case of `COc1ccccc1NC(=S)NC(=O)c1ccc(-c2ccc(Cl)cc2)o1`, the activity change, less the hit threshold was -6.4%.
Take `O=C(O)CSc1nc2ccccc2nc1Cc1ccccc1F`: the activity change, less the hit threshold was 1.3% (active).
For `Cc1ccc(CC23CN4CCN(CC(C4)C2O)C3)c(C)c1` (stereo unspecified), the activity change, less the hit threshold was -8.4%.
Under `O=C(COC(=O)c1cc(NS(=O)(=O)c2cccs2)ccc1O)Nc1cc(Cl)ccc1Cl` stands -5.6%; under `O=C(N/N=C/c1cc([N+](=O)[O-])ccc1O)c1ccc(COc2ccc3c(c2)CCC3)o1`, -47.5%.
Regarding `Fc1cccc2sc(Nc3nc4c(F)cccc4s3)nc12`, the activity change, less the hit threshold was 0.7% (active).
Consider `Cc1ccc(/C=N/Nc2nc(C(C)(C)C)cs2)o1`, for which the activity change, less the hit threshold is -0.3%.
Regarding `COc1ccc(N2CCN(S(=O)(=O)c3ccc(Br)s3)CC2)cc1`, the activity change, less the hit threshold was -14.9%.
Under `CCOc1ccc(NC(=O)CN(C)C(=O)c2c(-c3c(F)cccc3Cl)noc2C)cc1OCC` stands -16.8%; under `CCc1ccc(NC(=S)NC(=O)c2c(-c3ccccc3Cl)noc2C)cc1`, -17.1%.
With `COc1cc(NS(=O)(=O)c2ccc(NC(=S)Nc3ccccc3)cc2)nc(OC)n1`, the activity change, less the hit threshold is -20.8%.
Regarding `O=C(NC(=S)N1CCCC(C(F)(F)F)C1)c1ccc(F)cc1` (stereo unspecified), the activity change, less the hit threshold is 24.6% (active).
With `Nc1ccc(NC(=O)Nc2ccc(N)cc2)cc1`, the activity change, less the hit threshold is -14.5%.
As for `CCCCc1cc(=O)oc2c(C)c(OCC(=O)NCc3ccccn3)ccc12`, the figure is -13.4%.
As to `O=C(CSc1nc(-c2ccccc2)nc2ccc(F)cc12)Nc1cccc(C(=O)O)c1`, the activity change, less the hit threshold was -4.9%.
As to `COc1ccc(-c2ccc3c(N)c(C(=O)c4ccc(OC)c(OC)c4)sc3n2)cc1`, the activity change, less the hit threshold was -11.8%.
As for `O=c1c2ccccc2nc(-c2ccc(Cl)c(Cl)c2)n1O`, the activity change, less the hit threshold was 68.4% (active).
On to `CCOc1ccc2nc(/N=C/c3nc(-c4ccc(Br)cc4)oc3O)sc2c1`, for which the activity change, less the hit threshold was -9.3%.
For `N#C/C(=N\Nc1ccccc1F)c1nc(-c2ccccc2)cs1`, the activity change, less the hit threshold is -27.5%.
As for `CCc1nnc(NC(=O)COc2ccc([N+](=O)[O-])cc2)s1`, the figure is -12.5%; as for `O=C(NC(=S)N(CCCCO)C1CCCCC1)c1sc2ccccc2c1Cl`, 26% (active); as for `CC(=O)c1cccc(NC(=O)NCc2cccs2)c1`, -14.9%.
As for `CN(c1cccc(NS(=O)(=O)c2cccc([N+](=O)[O-])c2)c1)S(C)(=O)=O`, the figure is -9.2%; as for `O=C(CSc1cn(CC(=O)N2CCCC2)c2ccccc12)NCC1CCCO1` (stereo unspecified), -27.5%; as for `CCCCn1c(=S)[nH]c2ccccc2c1=O`, 3.1% (active).
Take `CCC(=O)Nc1cc(-c2nnc(OC)c3ccccc23)ccc1N1CCOCC1`: the activity change, less the hit threshold is -7.7%.
Consider `CCOC(=O)CN1N=C(/C=C/c2ccc(OC)cc2)CCC1=O`, for which the activity change, less the hit threshold was -17.3%.
As for `COc1ccc(OCC(=O)NNC(=O)C(=O)Nc2ccc(C)cc2)cc1`, the activity change, less the hit threshold is -23.7%.
Turning to `COC(=O)c1ccc(C2C(C#N)=C(N)Oc3cc(O)ccc32)cc1` (stereo unspecified), the activity change, less the hit threshold was -8.7%.
`CC1CCN(C(=S)NC(=O)c2ccc(C(C)(C)C)cc2)CC1`: the activity change, less the hit threshold was 10.7% (active).
As to `O=c1cc(CN2CCN(S(=O)(=O)c3ccc4c(c3)OCCO4)CC2)c2ccc(O)cc2o1`, the activity change, less the hit threshold was -20%.
Consider `CCNC(=O)NC1c2ccccc2CSc2ccccc21` (stereo unspecified), for which the activity change, less the hit threshold is -20.6%.
Take `NC(=O)c1cccnc1Nc1cccc([N+](=O)[O-])c1`: the activity change, less the hit threshold was -14.1%.
Under `Cc1ccc2nc(NC(=S)NC(=O)c3cccs3)sc2c1` stands 5.5% (active); under `Cc1cccc(N2CCN(C(=O)Cc3c(C(=O)O)[nH]c4ccc(Cl)cc34)CC2)c1C`, 16.8% (active); under `COc1ccccc1NC(=O)C(=O)NNC(=O)c1ccco1`, 24.1% (active).
Under `CCCOc1ccc(C(=O)NNC(=S)NC(=O)c2ccccc2)cc1` stands -24.3%; under `S=c1[nH]nc(CSc2nc3ccccc3s2)n1C1CCCCC1`, -2.2%; under `Oc1c(Cl)cc(Cl)cc1C=Nc1ccc(Br)cc1`, 38.8% (active).
In the case of `COC(=O)c1sccc1NC(=O)CSc1ccccc1NS(=O)(=O)c1cc(Cl)ccc1Cl`, the activity change, less the hit threshold is -17%.
Under `Cc1noc(C)c1CSc1ncnc2sc3c(c12)CCCCC3` stands 14.8% (active).
In the case of `O=C(NC(=S)Nc1nc(-c2ccccc2)cs1)c1cccs1`, the activity change, less the hit threshold was -22.7%.
Consider `COc1ccc(C(=O)CC(=O)C(=O)Nc2ccccc2C(F)(F)F)cc1`, for which the activity change, less the hit threshold is 7.4% (active).
As for `O=C(NC(=S)N1CCN(c2c(Cl)cccc2[N+](=O)[O-])CC1)c1cccs1`, the figure is 7.2% (active); as for `N#Cc1cccc(N=c2ssnc2Cl)c1`, -15.2%.
On to `C=CCNC(=S)Nc1sc2c(c1C(=O)OCC)CC(C)(CC)OC2` (stereo unspecified), for which the activity change, less the hit threshold was 15.9% (active).
On to `CCN(C(=O)c1cc2c(=O)[nH]c3ccc(C)cc3c2s1)c1ccccc1F`, for which the activity change, less the hit threshold was -7%.
Turning to `COC(=O)c1c(NC(=O)C2CC=CCC2C(=O)O)sc(C)c1C` (stereo unspecified), the activity change, less the hit threshold is -12.3%.
Turning to `Cc1ccccc1CC(=O)NC1CCN(Cc2ccccc2)CC1`, the activity change, less the hit threshold was -25.3%.
Regarding `Cc1ccc(-c2cc(-c3n[nH]c(=S)o3)c3ccccc3n2)cc1`, the activity change, less the hit threshold is 37.2% (active).
`O=C(OCc1ccccc1)/C(=C/c1cccc([N+](=O)[O-])c1)NC(=O)c1ccco1`: the activity change, less the hit threshold was -19.1%.
For the compound `COCCNC(=O)C(c1ccncc1)N(C(=O)Cn1nnc2ccccc21)c1ccc(OC)cc1` (stereo unspecified), the activity change, less the hit threshold is -20.7%.
As to `C=CCN(CC=C)C(=S)NC(=O)c1ccc(C)c(Br)c1`, the activity change, less the hit threshold is 135% (active).
`O=C(COC(=O)C1CCC(=O)N1)Nc1ccc(Oc2ccccc2)cc1` (stereo unspecified): the activity change, less the hit threshold was -11%.
Take `C/C(=N\NC(=O)COc1ccc(C)cc1C(C)C)c1ccc(-n2ccnc2)cc1`: the activity change, less the hit threshold was -22.3%.
Consider `C/C(=N\Nc1nc(C)c(C)s1)c1ccc([N+](=O)[O-])cc1`, for which the activity change, less the hit threshold is 17% (active).
As for `O=C(COc1ccc(S(=O)(=O)NCc2ccccc2)cc1Cl)NCC1CCCO1` (stereo unspecified), the activity change, less the hit threshold was -14.4%.
